High-throughput results: PubChem BioAssay, National Center for Advancing Translational Sciences (NCATS)
Hits are enriched below; roughly 7.3% of the tested compounds scored in any of these assays.
Rab9 prom act: Rab9 promoter activation; Huh7 Rab9 promoter-luciferase reporter, luminescence, 24 h; Potency, µM (doses to about 9.22 µM), for inactives: at the highest dose activation, negative = inhibition, actives largely listed as activators; actives 2.8% (n = 320,000); further: % of control where 0% means no effect; nearly all actives have a fitted effect of over 60% in size
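Cells were plated at 1500 per well in reduced-serum medium with 10% FBS and left 2 h. Compound in DMSO was then added for 24 h at 37 °C. Reporter signal was read by luminescence after 10 min with luciferase detection reagent.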
ELG1 genotoxic: induces genotoxicity in HEK293T cells with luciferase-tagged ELG1; HEK293T ELG1-luciferase reporter, luminescence, 16 h; Potency, µM (doses to about 46 µM), without a hit: top-dose activity change, positive = activation, hits mostly activators; actives 1.3% (n = 330,000); AID 504466; further: % of control where 0% means no effect; nearly all actives have a fitted effect of over 60% in size
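Cells (2,000/well) expressing the ELG1-luciferase fusion are dosed by pin tool and kept 16 hr at 37 °C, 5% CO2. Signal comes from ONE-Glo luciferase reagent after 30 min at room temperature.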
Luc counter: counter-screen: inhibitors of Kinase-Glo firefly luciferase. Q27757. Kinase-Glo luciferase, ATP luminescence, 8 min. Potency, µM (doses to about 38.3 µM), for inactives: top-dose activity change, negative = inhibition, actives largely listed as inhibitors. actives 0.28% (n = 200,000); further: on the % scale 0 is the no-effect control and ±100 the full control effect; nearly all actives have a fitted effect of over 60% in size
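Light output from Kinase-Glo luciferase with luciferin and 10 uM ATP in 50 mM imidazole pH 7.2, KCl, MgCl2, Tween 20, BSA; compound pin-delivered, 8-min ambient incubation, then luminescence read.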
NPC1 prom act: activators of NPC1 promoter. Potency, µM (doses to about 9.22 µM), without a hit: at the highest dose activation, usual class: activators. Huh7 NPC1 promoter luciferase reporter, 24 h. actives 2.4% (n = 320,000). AID 485313; further: % of control where 0% means no effect; nearly all actives have a fitted effect of over 60% in size
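Huh7 cells stably carrying NPC1 promoter–luciferase, plated in Opti-MEM with 10% FBS for 2 h, were exposed to compound in DMSO for 24 h at 37 °C; luciferase reagent was added for 10 min and luminescence read.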
FLuc modulator: firefly luciferase modulation, counter-screen for miR-21 project; P08659; purified FLuc, Km substrates, luminescence inhibition; Potency, µM (series often up to 57.5 µM), without a hit: top-dose activity change, negative = inhibition, usual class: inhibitors; actives 6.9% (n = 360,000); AID 588342;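 further: plate controls were vehicle for no effect and reference inhibitor for full effect; nearly all actives have a fitted effect of over 55% in size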
Target sequence (P08659 whole entry, looked up): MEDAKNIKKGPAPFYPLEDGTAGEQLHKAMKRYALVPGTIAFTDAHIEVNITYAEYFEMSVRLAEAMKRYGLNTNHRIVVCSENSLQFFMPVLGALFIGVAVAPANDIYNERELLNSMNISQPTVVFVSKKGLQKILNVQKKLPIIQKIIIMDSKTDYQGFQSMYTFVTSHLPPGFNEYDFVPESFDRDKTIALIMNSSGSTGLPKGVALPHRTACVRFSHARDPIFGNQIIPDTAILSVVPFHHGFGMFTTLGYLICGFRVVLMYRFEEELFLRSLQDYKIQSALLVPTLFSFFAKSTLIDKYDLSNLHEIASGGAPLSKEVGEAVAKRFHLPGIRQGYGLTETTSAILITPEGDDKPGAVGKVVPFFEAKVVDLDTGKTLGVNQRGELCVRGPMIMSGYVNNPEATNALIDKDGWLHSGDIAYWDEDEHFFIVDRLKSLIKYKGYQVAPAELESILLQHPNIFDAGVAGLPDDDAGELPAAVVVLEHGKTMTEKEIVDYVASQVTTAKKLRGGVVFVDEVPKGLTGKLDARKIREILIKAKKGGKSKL
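Purified P. pyralis luciferase (10nM final) with 10uM D-luciferin and 10uM ATP (Km levels) in 50mM Tris acetate pH 7.5, 10mM Mg acetate, 0.01% Tween-20, 0.05% BSA; qHTS 6-point titration, ~60 µM downward; luminescence read.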
SMN2 splice enh: increases expression of the SMN2 splice variant; HEK293 SMN2-luciferase splicing reporter, luminescence, 30-36 h; Potency, µM (titrated, usually from 46.1 µM), for inactives: at the top dose activity change, positive = activation, actives largely listed as activators; actives 2.8% (n = 210,000); AID 1458; further: % of control where 0% means no effect; nearly all actives have a fitted effect of over 55% in size
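qHTS luciferase splicing reporter: luminescence rises when SMN2 exon 7 is included in transfected HEK293 cells. Compound exposure lasted 30-36 h at 37C, with 4.5 mM final sodium butyrate as control, followed by a ONE-Glo read.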
Starred values were filed as active, the others as inactive; [ ] = remark or other dose. The call rests on the fitted dose curve; in most records, active means well fitted curve in the direction sought with a large enough effect; inconclusive means small, poorly fitted or top-dose-only effect, or another doubt; inactive means no such curve, though single readings can be large; an effect the other way counts as inactive or inconclusive. Potency means the concentration at half of the fitted maximal effect.

`O=C(N/C=C/c1ccccc1)Nc1ccc(Cl)cc1` gave Rab9 prom act 4.5µM*, ELG1 genotoxic inconclusive, Luc counter 2%, NPC1 prom act 3.5µM*, FLuc modulator 6.7µM* and SMN2 splice enh inconclusive.
`Cc1ccc(NC(=O)c2oc3ccccc3c2NC(=O)C23CC4CC(CC(C4)C2)C3)cc1` gave FLuc modulator 0% and SMN2 splice enh -7%.
Screening CCCCSc1nnc(-c2ccc(C)cc2)n1C returned Rab9 prom act 3.5µM*, ELG1 genotoxic 3%, Luc counter -4%, NPC1 prom act 4µM*, FLuc modulator inconclusive and SMN2 splice enh inconclusive.
Screening Cc1ccc(CONC(=O)c2ccccc2Cl)cc1 returned Rab9 prom act 26%, ELG1 genotoxic 11%, NPC1 prom act 2% and FLuc modulator inconclusive.
CC(C)c1ccc(N=C2NN=C(c3cccs3)CS2)cc1 was read as Rab9 prom act 0.71µM*, ELG1 genotoxic inconclusive, Luc counter -5%, NPC1 prom act 2µM*, FLuc modulator 6µM* and SMN2 splice enh 13µM*.
For Cc1ccc(C(=O)N2CCN(c3ccccc3)CC2)cc1NC(=O)c1nsc2ccccc12 the results were FLuc modulator -4%.
For COc1ccc(NS(=O)(=O)c2cccc(NC(=O)COc3ccc(OC)cc3)c2)cc1 the results were Rab9 prom act -7%, ELG1 genotoxic -7%, NPC1 prom act 12% and FLuc modulator 17µM*.
For COc1ccc(N=C2C(=O)Nc3ccc(C)c(Br)c32)cc1 the results were Rab9 prom act -7%, ELG1 genotoxic 3%, NPC1 prom act -4% and FLuc modulator 8.5µM*.
`Cc1cc(C(=O)CN2CCCC(C)C2)c(C)n1-c1ccc(F)cc1` (stereo not drawn) gave Rab9 prom act 2.5µM*, ELG1 genotoxic inconclusive, Luc counter 1%, NPC1 prom act inconclusive, FLuc modulator 15µM* and SMN2 splice enh 18µM*.
CCOC(=O)N1CCN(C(=O)c2cc(-c3ccc(OCC)cc3)nc3ccccc23)CC1 was read as Rab9 prom act inconclusive, ELG1 genotoxic 0%, Luc counter -9%, NPC1 prom act 23%, FLuc modulator 0.21µM* and SMN2 splice enh 13µM*.
`COc1ccc2ncc3c(-c4ccc(C)c(C)c4)nn(CC(=O)Nc4ccccc4)c3c2c1` gave FLuc modulator -3%.
Screening N[C@H]1[C@@H](C(=O)O)[C@H]2C=C[C@H]1C2 returned Luc counter -1%[7.66 µM] and SMN2 splice enh 2%[9.22 µM].
Screening COC(=O)[C@H](COC(C)(C)C)NC(=O)O[C@@H]1Cc2cc(OC)ccc2O[C@H]1c1cccc(OC)c1 returned Luc counter 0% and SMN2 splice enh -9%.
Screening O=C(ONC1=NCCCCC1)c1ccc([N+](=O)[O-])cc1 returned Rab9 prom act 1%, ELG1 genotoxic 0%, Luc counter 4%, NPC1 prom act -4%, FLuc modulator -3% and SMN2 splice enh -49%.
`COc1cc2c(cc1OC)-c1cc(Nc3ccc(F)cc3)nc(=O)n1CC2` gave Rab9 prom act -1%, ELG1 genotoxic inconclusive, NPC1 prom act -1% and FLuc modulator -12%.
Screening Cc1ccnc(NC(=O)c2cccc(NC(=O)CC3SC(N4CCCCC4)=NC3=O)c2)c1 (stereo not drawn) returned Rab9 prom act 17%, ELG1 genotoxic 3%, NPC1 prom act 4% and FLuc modulator 12µM*.
For NC(=O)c1ccc(OCC(=O)N2CCNC2=O)cc1 the results were ELG1 genotoxic 1%.
COc1cc(OC)cc(-c2nc(SCC(=O)Nc3ccccc3F)n[nH]2)c1 was read as Rab9 prom act 0%, ELG1 genotoxic 2%, NPC1 prom act 0% and FLuc modulator 1%.
COc1c(F)c(F)c(C(=O)O)c(Nc2ccc(C)cc2)c1F was read as Rab9 prom act -3%, ELG1 genotoxic 1%, Luc counter 1%, NPC1 prom act 2%, FLuc modulator -5% and SMN2 splice enh -4%.
Screening Cn1ncc2c(N3CCN(c4cccc(Cl)c4)CC3)ncnc21 returned FLuc modulator -8%.
`C=CCNC(=O)N1CCc2nc(CCCC)c3c(c2C1)CO[C@@H](C)C3` gave Luc counter 1%[7.66 µM] and SMN2 splice enh 7%[9.22 µM].
For CN1CCN(C(=O)c2cc3sc4ccccc4c3s2)CC1 the results were Rab9 prom act 0.71µM*, ELG1 genotoxic inconclusive, NPC1 prom act 0.63µM* and FLuc modulator 3µM*.
CC1Cc2cc(S(=O)(=O)CCC(=O)Nc3ccc(OC(F)(F)F)cc3)ccc2N1C(=O)C1CC1 (stereo not drawn) was read as FLuc modulator 2%.
`CCCS(=O)(=O)c1ncc(Cl)c(C(=O)Nc2c(C(=O)c3ccccc3)oc3ccccc23)n1` gave FLuc modulator 0% and SMN2 splice enh 1%.
Screening Cc1ccc2c(c1)sc1nc(=O)n(-c3ccccc3)c(=O)n12 returned Rab9 prom act 0.32µM*, ELG1 genotoxic inconclusive, NPC1 prom act 0.56µM* and FLuc modulator inconclusive.
`O=C(Cn1nnc(-c2cccs2)n1)NCc1cccs1` gave Rab9 prom act 13%, ELG1 genotoxic 0%, Luc counter -2%, NPC1 prom act -3%, FLuc modulator -4% and SMN2 splice enh 4%.
Screening CCOc1ccc(NC(=O)CN2C(=O)C3(SCC(=O)N3c3ccc(F)cc3)c3ccccc32)cc1 (stereo not drawn) returned FLuc modulator 5%.
Screening CCCCn1c(CCNC(=O)c2cccs2)nc2ccccc21 returned Rab9 prom act 29%, ELG1 genotoxic -4%, Luc counter 4%, NPC1 prom act 3.5µM*, FLuc modulator 4%[2.3 µM] and SMN2 splice enh 9%.
For CSc1cccc(NC(=O)C(=O)NCc2ccccc2)c1 the results were Rab9 prom act 1%, ELG1 genotoxic 1%, NPC1 prom act 1% and FLuc modulator 3%.
For CCC(=O)Nc1ccc(Cl)c(NC(=O)c2cccc(OC)c2)c1 the results were Rab9 prom act -6%, ELG1 genotoxic -2%, Luc counter 1%, NPC1 prom act -2%, FLuc modulator 2% and SMN2 splice enh -18%.
Cc1nc(Nc2ccc3c(c2)OCCO3)c2oc3ccccc3c2n1 was read as Rab9 prom act 3%, ELG1 genotoxic -3%, Luc counter -8%, NPC1 prom act 14%, FLuc modulator inconclusive and SMN2 splice enh -40%.
